Laboratory results as given in the supplement of paper PMC8007513.
Structures can show the parent of a compound that is named as a salt. ± gives the standard error. Hit rate of the full screen: of about 1,300 compounds, about 130 (10%) showed an effect of 50% or more. What follows is part of a selection rich in strong results, with near analogues and random picks from the rest.

Tested on: Trichoderma virens ATCC 9645
Experiment: growth yield (OD600) with compound + IPBC relative to untreated control; higher = less growth inhibition
Settings: compound concentration: 100 uM, IPBC concentration: 200 ng/ml
Method in brief: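 Trichoderma virens ATCC 9645 spores, from potato dextrose agar plates grown for 7 days, were brought to 15,000 spores ml^−1 in potato dextrose broth and dispensed as 100 μl aliquots into 96-well plates. Each aliquot received library compounds at 100 μM final, with or without a biocide at 200 ng ml^−1, before growth at 30 °C and OD600 readings on a BioTek EL800 at 40 h and 72 h. Growth is expressed relative to the control containing neither agent and represents means of duplicate screens.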

Structure (SMILES) | growth yield (40 h) | growth yield (72 h)
C=CCC1(CC(C)C)C(=O)NC(=O)NC1=O [Butalbital] + CCCCNC(=O)OCC#CI [3-iodo-2-propynyl butylcarbamate (IPBC)] | 85.6 ± 1.4% | 93.2 ± 0.94%
CN(CCOc1ccc(CC2SC(=O)NC2=O)cc1)c1ccccn1 (stereo not drawn) [Rosiglitazone Hydrochloride] + CCCCNC(=O)OCC#CI [3-iodo-2-propynyl butylcarbamate (IPBC)] | 76.4 ± 7.5% | 82.6 ± 6.1%
CCCN(CCC)CCc1cccc2c1CC(=O)N2 [Ropinirole hydrochloride] + CCCCNC(=O)OCC#CI [3-iodo-2-propynyl butylcarbamate (IPBC)] | 84.8 ± 1.3% | 90.61 ± 0.42%
O=C(O)Cc1sc(-c2ccccc2)nc1-c1ccc(Cl)cc1 [Fentiazac] + CCCCNC(=O)OCC#CI [3-iodo-2-propynyl butylcarbamate (IPBC)] | 25.4% | 77.1 ± 16%
CC(C)C[C@H](CN)CC(=O)O [Pregabalin] + CCCCNC(=O)OCC#CI [3-iodo-2-propynyl butylcarbamate (IPBC)] | 85.3 ± 0.79% | 89.14 ± 0.21%
OC(c1cc(C(F)(F)F)nc2c(C(F)(F)F)cccc12)C1CCCCN1 (stereo not drawn) [Mefloquine hydrochloride] + CCCCNC(=O)OCC#CI [3-iodo-2-propynyl butylcarbamate (IPBC)] | 74.8 ± 4% | 103 ± 3.4%
CCN(CC)C(=S)SSC(=S)N(CC)CC [Disulfiram] + CCCCNC(=O)OCC#CI [3-iodo-2-propynyl butylcarbamate (IPBC)] | 33.7 ± 3.8% | 92.4 ± 1.6%
NC(=O)N1c2ccccc2C=Cc2ccccc21 [Carbamazepine] + CCCCNC(=O)OCC#CI [3-iodo-2-propynyl butylcarbamate (IPBC)] | 92.8 ± 1.9% | 93.8 ± 1.1%
Nc1nc(/C(=C/CC(=O)O)C(=O)N[C@@H]2C(=O)N3C(C(=O)O)=CCS[C@H]23)cs1 [Ceftibuten] + CCCCNC(=O)OCC#CI [3-iodo-2-propynyl butylcarbamate (IPBC)] | 92.4 ± 4.8% | 94 ± 3.1%
N=C(NCCCCCCNC(=N)NC(=N)Nc1ccc(Cl)cc1)NC(=N)Nc1ccc(Cl)cc1 [Chlorhexidine] + CCCCNC(=O)OCC#CI [3-iodo-2-propynyl butylcarbamate (IPBC)] | 4.61 ± 0.16% | 3.67 ± 0.32%
CCN(CC)C(=O)N1CCN(C)CC1 [Diethylcarbamazine citrate] + CCCCNC(=O)OCC#CI [3-iodo-2-propynyl butylcarbamate (IPBC)] | 83.4 ± 2.4% | 94.1 ± 1.4%
N[C@@H]1CCCCN(c2c(F)cc3c(=O)c(C(=O)O)cn(C4CC4)c3c2Cl)C1 [Besifloxacin hydrochloride] + CCCCNC(=O)OCC#CI [3-iodo-2-propynyl butylcarbamate (IPBC)] | 88.5 ± 2.7% | 88.1 ± 2.7%
N=C(N)NC(=N)NCCc1ccccc1 [Phenformin hydrochloride] + CCCCNC(=O)OCC#CI [3-iodo-2-propynyl butylcarbamate (IPBC)] | 86.25 ± 0.48% | 92 ± 2.4%
CCN(CC)CCOC(=O)C(c1ccccc1)c1ccccc1 [Adiphenine hydrochloride] + CCCCNC(=O)OCC#CI [3-iodo-2-propynyl butylcarbamate (IPBC)] | 87.2 ± 1.4% | 92.8 ± 1.4%
O=C(O)CCc1nc(-c2ccccc2)c(-c2ccccc2)o1 [Oxaprozin] + CCCCNC(=O)OCC#CI [3-iodo-2-propynyl butylcarbamate (IPBC)] | 72.7 ± 4.5% | 85.47 ± 0.73%
COC1=C(OC)C(=O)C(CCCCCCCCCCO)=C(C)C1=O [Idebenone] + CCCCNC(=O)OCC#CI [3-iodo-2-propynyl butylcarbamate (IPBC)] | 49.1 ± 8.1% | 73.9 ± 4.5%
COc1ccc(C(Cl)=C(c2ccc(OC)cc2)c2ccc(OC)cc2)cc1 [Chlorotrianisene] + CCCCNC(=O)OCC#CI [3-iodo-2-propynyl butylcarbamate (IPBC)] | 103 ± 17% | 101 ± 11%
CCCOc1ccccc1-c1nc2[nH]nnc2c(=O)[nH]1 [Zaprinast] + CCCCNC(=O)OCC#CI [3-iodo-2-propynyl butylcarbamate (IPBC)] | 87.2 ± 0.79% | 98.7 ± 1.1%
NC[C@@H]1O[C@H](O[C@H]2[C@@H](O)[C@H](O[C@@H]3[C@@H](O)[C@H](N)C[C@H](N)[C@H]3O[C@H]3O[C@H](CO)[C@@H](O)[C@H](O)[C@H]3N)O[C@@H]2CO)[C@H](N)[C@@H](O)[C@@H]1O [Paromomycin sulfate] + CCCCNC(=O)OCC#CI [3-iodo-2-propynyl butylcarbamate (IPBC)] | 84 ± 7.2% | 86.5 ± 2.2%
CCN(CC)CCOc1ccc(C(=C(Cl)c2ccccc2)c2ccccc2)cc1 [Clomiphene citrate (Z,E)] + CCCCNC(=O)OCC#CI [3-iodo-2-propynyl butylcarbamate (IPBC)] | 3.02 ± 0.16% | 2.94%

Structure (SMILES) | growth yield (40 h) | growth yield (72 h)
O=C(OCCOCCO)c1ccccc1Nc1cccc(C(F)(F)F)c1 [Etofenamate] + CCCCNC(=O)OCC#CI [3-iodo-2-propynyl butylcarbamate (IPBC)] | 59.2 ± 1.4% | 94.4 ± 2.1%
CCn1cc(C(=O)O)c(=O)c2cc(F)c(N3CCNC(C)C3)c(F)c21 (stereo not drawn) [Lomefloxacin hydrochloride] + CCCCNC(=O)OCC#CI [3-iodo-2-propynyl butylcarbamate (IPBC)] | 87.4 ± 8.3% | 96.3 ± 6.5%
CN(C)CCOc1ccc(/C(=C(/CCCl)c2ccccc2)c2ccccc2)cc1 [Toremifene] + CCCCNC(=O)OCC#CI [3-iodo-2-propynyl butylcarbamate (IPBC)] | 3.49 ± 0.95% | 3.15 ± 0.42%
O=C(O)Cc1ccc(-c2ccccc2)cc1 [Felbinac] + CCCCNC(=O)OCC#CI [3-iodo-2-propynyl butylcarbamate (IPBC)] | 56.2 ± 4.1% | 91.9 ± 4.6%
CN(C)c1cc(NC(=O)CNC(C)(C)C)c(O)c2c1C[C@H]1C[C@H]3[C@H](N(C)C)C(O)=C(C(N)=O)C(=O)[C@@]3(O)C(O)=C1C2=O [Tigecycline] + CCCCNC(=O)OCC#CI [3-iodo-2-propynyl butylcarbamate (IPBC)] | 80.7 ± 3.5% | 79 ± 2%
COc1cc(C(=O)NCc2ccc(OCCN(C)C)cc2)cc(OC)c1OC [Trimethobenzamide hydrochloride] + CCCCNC(=O)OCC#CI [3-iodo-2-propynyl butylcarbamate (IPBC)] | 90.2 ± 1.3% | 91.3 ± 2.8%
CCCNC(=O)NS(=O)(=O)c1ccc(Cl)cc1 [Chlorpropamide] + CCCCNC(=O)OCC#CI [3-iodo-2-propynyl butylcarbamate (IPBC)] | 93.7 ± 4.1% | 102 ± 2.2%
COc1ccc([C@@H]2Sc3ccccc3N(CCN(C)C)C(=O)[C@@H]2OC(C)=O)cc1 [Diltiazem hydrochloride] + CCCCNC(=O)OCC#CI [3-iodo-2-propynyl butylcarbamate (IPBC)] | 80.85 ± 0.48% | 88.4 ± 2.2%
CN[C@@H]1[C@@H](O[C@H]2O[C@H](CO)[C@@H](N)[C@H](O)[C@H]2O)OC2C[C@@H](N)[C@@H](O[C@H]3[C@H](O)[C@@H](O)[C@H](N)C[C@@H]3N)OC2[C@@H]1O (stereo partly drawn) [Apramycin] + CCCCNC(=O)OCC#CI [3-iodo-2-propynyl butylcarbamate (IPBC)] | 96.6 ± 4.1% | 97.1 ± 1.5%
CN(C)CCOC(=O)COc1ccc(Cl)cc1 [Meclofenoxate hydrochloride] + CCCCNC(=O)OCC#CI [3-iodo-2-propynyl butylcarbamate (IPBC)] | 93.2 ± 3.3% | 96.7 ± 2.1%
CCCc1nc(C(C)(C)O)c(C(=O)O)n1Cc1ccc(-c2ccccc2-c2nnn[nH]2)cc1 [Olmesartan] + CCCCNC(=O)OCC#CI [3-iodo-2-propynyl butylcarbamate (IPBC)] | 107 ± 1.3% | 104 ± 1.4%
COc1ccc(C(=O)NCc2ccc(OCCN(C)C)cc2)cc1OC [Itopride] + CCCCNC(=O)OCC#CI [3-iodo-2-propynyl butylcarbamate (IPBC)] | 107 ± 1.1% | 102%
CN(C)CCOC(c1ccccc1)c1ccccc1 [Diphenhydramine hydrochloride] + CCCCNC(=O)OCC#CI [3-iodo-2-propynyl butylcarbamate (IPBC)] | 87.2 ± 2.1% | 94 ± 2.1%
CC/C(=C(\c1ccccc1)c1ccc(OCCN(C)C)cc1)c1ccccc1 [Tamoxifen citrate] + CCCCNC(=O)OCC#CI [3-iodo-2-propynyl butylcarbamate (IPBC)] | 3.34 ± 0.48% | 3.36 ± 0.63%
O=C(O)c1cccnc1Nc1cccc(C(F)(F)F)c1 [Niflumic acid] + CCCCNC(=O)OCC#CI [3-iodo-2-propynyl butylcarbamate (IPBC)] | 63.9 ± 2.9% | 85.2 ± 3.1%
CC(C)NC(=N)NC(=N)Nc1ccc(Cl)cc1 [Proguanil hydrochloride] + CCCCNC(=O)OCC#CI [3-iodo-2-propynyl butylcarbamate (IPBC)] | 92.8 ± 2.2% | 104 ± 1.8%
CCCN(CCC)S(=O)(=O)c1ccc(C(=O)O)cc1 [Probenecid] + CCCCNC(=O)OCC#CI [3-iodo-2-propynyl butylcarbamate (IPBC)] | 81.5 ± 4.9% | 86.1 ± 0.73%
O=C(O)c1ccccc1Nc1cccc(C(F)(F)F)c1 [Flufenamic acid] + CCCCNC(=O)OCC#CI [3-iodo-2-propynyl butylcarbamate (IPBC)] | 29.1 ± 2.1% | 59.05 ± 0.32%
COc1cc2c(c(OC)c1OC)-c1ccc(OC)c(=O)cc1[C@@H](NC(C)=O)CC2 [Colchicine] + CCCCNC(=O)OCC#CI [3-iodo-2-propynyl butylcarbamate (IPBC)] | 88.5 ± 6.8% | 92.9 ± 1.7%
